JMJD2A Tudor: blocks the human JMJD2A Tudor domain; Potency, µM (top dose mostly 114 µM), actives largely listed as inhibitors; AlphaScreen JMJD2A-Tudor / H3K4me3 peptide binding; AID 504339; 390,000 compounds, 4.4% hits; O75164; note: nearly all actives have a fitted effect of over 50% in size
CtBP-E1A blk: CtBP/E1A binding inhibition | AlphaScreen GST-E1A/His-CtBP binding, 1536-well; active compounds read low | activity change, % (test concentration not listed) | 340,000 compounds, 0.49% hits; in the data active = activity change below about -65%; inconclusive = mostly about -30% to -63%
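Protein mix (5X: 125 nM each GST-E1A, His-CtBP) was incubated with pinned compound 2 h at 37 deg C in dark, in 50 mM Tris pH 8.0 buffer with 300 mM NaCl. Glutathione donor and nickel acceptor beads followed; AlphaScreen signal read after 1 h.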
Six1-Eya2 inh: inhibitors of human Six1/Eya2 interaction. 360,000 compounds, 0.56% hits. AID 651725. Q15475+O00167. activity change, % (no concentration beside the values). AlphaScreen GST-Six1/His-Eya2 binding, biochemical; active compounds read low; in the data active = activity change below about -65%; inconclusive = mostly about -30% to -63%
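Homogeneous AlphaScreen proximity assay pairing GST-Six1 with His-tagged Eya2 (added as 5X mix: 250 nM and 500 nM) in 50 mM Tris pH 8.0, 300 mM NaCl, 1 mM TCEP. Glutathione donor and nickel acceptor beads; 1 h, 37 °C, dark.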
HP1b chromo inh: HP1-beta chromodomain-methylated histone interaction inhibition; P83916; AlphaScreen HP1-beta / biotin-H3K9me3 peptide binding; Potency, µM (doses to about 114 µM), usual class: inhibitors; 390,000 compounds, 0.56% hits; AID 540317; note: nearly all actives have a fitted effect of over 70% in size
Target sequence (P83916 whole entry, looked up): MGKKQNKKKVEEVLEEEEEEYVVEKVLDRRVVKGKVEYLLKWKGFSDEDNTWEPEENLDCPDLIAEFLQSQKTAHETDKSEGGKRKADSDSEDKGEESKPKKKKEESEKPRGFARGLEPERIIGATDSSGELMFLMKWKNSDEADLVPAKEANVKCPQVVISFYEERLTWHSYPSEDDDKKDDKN
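AlphaScreen: HP1-beta (50 nM) preformed 30 min with biotin-H3(1-18)K9me3 peptide (50 nM) in PBS pH 7.4, 0.01% Tween-20. Compound added for 30 min at RT, then streptavidin donor/nickel chelate acceptor beads (10 ug/mL) for 30 min.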
BAZ2B inh: BAZ2B (human) inhibition; Q9UIF8; AlphaScreen BAZ2B-H3K14Ac peptide displacement; Potency, µM (series often up to 114 µM), most hits filed as inhibitors; 360,000 compounds, 4.4% hits; AID 504333; note: nearly all actives have a fitted effect of over 60% in size
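Compounds, titrated to a top concentration of 110 uM, were incubated 30 min at room temperature with preformed BAZ2B/acetyl-K14 H3 peptide complex (50 nM each). Proximity signal was measured by AlphaScreen after 20 min with beads.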
G9a block: blocks human histone lysine methyltransferase G9a. Q96KQ7. 350,000 compounds, 8.8% hits. Potency, µM (top dose mostly 102 µM), actives largely listed as inhibitors. G9a H3K9 monomethylation, AlphaScreen, 2 h. AID 504332; note: nearly all actives have a fitted effect of over 75% in size
Target sequence (Q96KQ7 913-1193 limits assumed): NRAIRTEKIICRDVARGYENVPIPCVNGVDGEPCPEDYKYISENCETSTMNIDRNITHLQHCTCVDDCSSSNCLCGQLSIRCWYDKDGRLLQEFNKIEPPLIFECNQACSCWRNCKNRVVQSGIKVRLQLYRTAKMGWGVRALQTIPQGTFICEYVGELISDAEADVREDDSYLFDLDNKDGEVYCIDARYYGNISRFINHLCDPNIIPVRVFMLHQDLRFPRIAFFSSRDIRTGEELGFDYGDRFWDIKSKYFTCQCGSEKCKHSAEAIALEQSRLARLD
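Quantitative HTS format: methyltransferase activity on a biotin-tagged H3K9 peptide is measured by AlphaScreen, using a rabbit anti-monomethyl-H3K9 antibody with streptavidin donor and anti-IgG acceptor beads. Final levels are 20 nM enzyme, 500 nM peptide, 20 uM SAM; 2 h RT.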
Large screens that a line does not name were inactive; ! = a repeat was not active. A selection: hits, their analogues and other compounds. The true share with any hit is near 10%. Unless noted, calls come from the whole dose curve; as a rule, active = well fitted inhibition curve with a large enough effect; inconclusive = small, poorly fitted or top-dose-only effect; inactive = no such curve, though single readings can be large or run the other way.

CN(C)CCCN(C(=O)c1ccc(S(=O)(=O)N2CCCCCC2)cc1)c1nc2c(F)cccc2s1	BAZ2B inh inconclusive (no result: G9a block)
O=C(c1cccc(S(=O)(=O)N2CCc3ccccc3C2)c1)N1CCN(c2ccc(O)cc2)CC1	JMJD2A Tudor inconclusive, HP1b chromo inh inconclusive, BAZ2B inh inconclusive, G9a block 2.5µM
COC(=O)CNC(=O)c1ccc(NS(=O)(=O)c2cc([N+](=O)[O-])ccc2Cl)cc1	G9a block 56.2µM
COc1ccc(/C=N/N2CCOCC2)cc1O	none
CC(C)c1nc(C(=O)N2CCc3c([nH]c4ccccc34)C2c2ccccn2)cs1 (stereo not drawn)	JMJD2A Tudor 56µM, BAZ2B inh 22µM (no result: G9a block)
C[n+]1cc(-c2ccccc2)n2c1CCCCC2	BAZ2B inh 44.7µM, G9a block 70.8µM
C#CCOCCOCCOCCNc1nc(N2CCN(C(=O)[C@H]([C@@H](C)CC)n3cc(CCC(=O)O)nn3)CC2)nc(N2CCN(C(=O)[C@H](CCCCN)n3cc(CCC(=O)O)nn3)CC2)n1	none (no result: BAZ2B inh, G9a block)
CCC(=O)Nc1ccc2c(c1)ncn2-c1ccccc1	none
CCC1CCCCN1C(=O)Cn1c(=O)n(CC2CCC(C(=O)NC)CC2)c(=O)c2sccc21 (stereo not drawn)	none (no result: CtBP-E1A blk, Six1-Eya2 inh)
CC(C)OCCCN1CC(=O)N2C(c3cccc([N+](=O)[O-])c3)c3[nH]c4ccccc4c3C[C@H]2C1=O (stereo partly drawn)	none
CCC(=O)N1CCc2cc(Br)cc(S(=O)(=O)N3CCCC(C(=O)NCc4ccccc4)C3)c21 (stereo not drawn)	none (no result: CtBP-E1A blk, Six1-Eya2 inh)
CCOc1ccc(OC(=O)c2c(-c3ccccc3Cl)noc2C)cc1	none (no result: CtBP-E1A blk, Six1-Eya2 inh)
COc1ccc(N2CCN(C(=O)c3ccc(C(C)(C)C)cc3)CC2)cc1	JMJD2A Tudor 56µM, HP1b chromo inh inconclusive, BAZ2B inh 45µM, G9a block inconclusive
Cc1cccc(NC(=O)CSc2nc3ccccc3nc2N2CCCCC2)c1C	none (no result: CtBP-E1A blk, Six1-Eya2 inh)
CCOC(=O)c1ccc(NC(=O)C2COc3ccccc3O2)cc1 (stereo not drawn)	none
CC1CCN(c2nc(Cl)nc(Nc3ccc([N+](=O)[O-])cc3)n2)CC1	JMJD2A Tudor inconclusive, BAZ2B inh inconclusive, G9a block 45µM
O=C1/C(=C/c2cccc(Br)c2)SC(=S)N1CCC(=O)N(CCO)c1ccccc1	JMJD2A Tudor 32µM, BAZ2B inh inconclusive (no result: G9a block)
COCc1ccc(O)c2ncccc12	JMJD2A Tudor 39.8µM, CtBP-E1A blk -95.0, Six1-Eya2 inh -91.2, BAZ2B inh 1.78µM, G9a block inconclusive
Cc1ccc(-n2ncc(C(=O)NCc3ccc4c(c3)OCO4)c2C2CCN(C(=O)OC(C)(C)C)CC2)c(C)c1	none (no result: CtBP-E1A blk, Six1-Eya2 inh)
CCOc1ccc(NS(=O)(=O)c2ccc(N)cc2)cc1	none
COC(=O)c1ccc(NC(=O)C(C)Sc2nc(=O)cc(N)n2CCc2ccccc2)cc1 (stereo not drawn)	BAZ2B inh inconclusive, G9a block inconclusive (no result: CtBP-E1A blk, Six1-Eya2 inh)
CCCCNC(=S)NCc1ccc2c(c1)cc(C)n2C	JMJD2A Tudor inconclusive, BAZ2B inh 45µM, G9a block inconclusive
CN1C(=O)S/C(=C/c2cccnc2)C1=O	none
COc1ccc(C2CC(=O)c3cc(-c4nc(-c5cccc([N+](=O)[O-])c5)cs4)c(=O)n(-c4ccc(C)c(C)c4)c3C2)cc1 (stereo not drawn)	G9a block 11.2µM (no result: CtBP-E1A blk, Six1-Eya2 inh)
Cc1cc(C(=O)N/N=C/c2ccc([N+](=O)[O-])s2)n[nH]1	CtBP-E1A blk inconclusive
COc1ccc(/C=N/N2CCN(C3c4ccccc4-c4ccccc43)CC2)cc1O	JMJD2A Tudor inconclusive, HP1b chromo inh inconclusive, BAZ2B inh 35µM, G9a block inconclusive
O=C(O)c1cccnc1C(=O)N1CCc2c([nH]c3ccccc23)C1C(F)(F)F (stereo not drawn)	JMJD2A Tudor inconclusive, G9a block 56µM
O=C(O)c1ccccc1C(=O)NNc1ccc(F)cc1	JMJD2A Tudor 40µM, G9a block inconclusive
CCOC(=O)c1cc(-c2ccc(F)cc2)n(CCC(=O)Nc2nc3cc(C)c(C)cc3s2)c1C	none (no result: CtBP-E1A blk, Six1-Eya2 inh)
Cc1nc(SCC(=O)Nc2cccnc2Cl)nc(C)c1C	G9a block 40µM
Oc1ccccc1/C=N/N1CCCCC1	none (no result: BAZ2B inh)
COc1cc(OC)c(C2Nc3cccc4cccc(c34)N2)c(OC)c1	JMJD2A Tudor 50.1µM, HP1b chromo inh inconclusive, BAZ2B inh 35.5µM, G9a block 28.2µM
